What all share (experiment): NCI-60 one-dose screen, 48 h (100 = growth as untreated, 0 = no growth, -100 = all killed)
For test [1], the system named is NCI-H23 lung. The note with it: 10 µM unless noted.
For test [2], the system named is NCI-H226 lung. The note with it: 10 µM unless noted.
Test [3] deals with NCI-H322M lung. The conditions noted are these: 10 µM unless noted.
The subject of test [4] is HOP-62 NSCLC. The conditions noted are these: 10 µM unless noted.
Test [5] concerns NCI-H460 lung. The note with it: 10 µM unless noted.
Test [6] has as its system HOP-92 NSCLC. The conditions noted are these: 10 µM unless noted.
The test system of test [7] is NCI-H522 lung. The note with it: 10 µM unless noted.
Test [8] has as its system A549/ATCC NSCLC. The note with it: 10 µM unless noted.
For test [9], the system named is 786-0 renal. The note with it: 10 µM unless noted.
For test [10], the system named is COLO 205 colon. The note with it: 10 µM unless noted.
In test [11] the test system is DU-145 prostate. The conditions noted are these: 10 µM unless noted.
Test [12] deals with K-562 leukemia. The note with it: 10 µM unless noted.
Test [13] deals with MALME-3M melanoma. The note with it: 10 µM unless noted.
The test system of test [14] is MDA-MB-231 breast. The conditions noted are these: 10 µM unless noted.
The subject of test [15] is RXF 393 renal. The note with it: 10 µM unless noted.
Test [16] deals with SF-268 CNS. The note with it: 10 µM unless noted.
In test [17] the test system is SF-295 CNS. The note with it: 10 µM unless noted.
In test [18] the test system is SF-539 CNS. The note with it: 10 µM unless noted.
Test [19] concerns UACC-257 melanoma. The conditions noted are these: 10 µM.
Test [20] concerns M14 melanoma. The note with it: 10 µM unless noted.

The panel holds about 83,000 compounds, 20% with a hit somewhere; the sample as a whole holds those more often.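 Each cell line was grown in a 96-well plate and treated with one concentration of compound for 48 hours. Values below 10 were considered active.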 Unmarked numbers belong to inactive results. Active and inactive are the calls of the source.

Take `COc1cc(C(=O)c2cc(C(C)=O)c3c4ccccc4ccn23)cc(OC)c1OC`: the growth in test [1] was 64.4%; in test [2] it was 66.8%; in test [3] it was 74.8%; in [4], 56%; in test [5], 45.1%; in test [6], 26.8%. Further, the growth in test [7] is 52%; in test [8], 61.1%; in [9] it was 70.1%; in [10], 38.6%; in test [11], 94.4%; in test [12] it was 23.9%. Further, the growth in test [13] was 64.6%; in test [14], 54.7%; in test [15], 49.2%; in [16] it was 74.3%; in test [17] it was 55.2%; in [18] it was 75.3%. Also, the growth is 75.8% in test [19] and 58.6% in [20].

Consider `O=S(=O)(Nc1ccc2c(c1)OC(F)(F)O2)c1ccc(-c2cnc(C3CC3)o2)cc1`, for which the growth is 55.2% in test [1]; 60.8% in test [2]; 83.3% in test [3]; 35.9% in test [4]; 17.3% in [5]; 66.7% in [6]. Moreover, the growth was 43.2% in [7]; 47.7% in test [8]; 47.2% in [9]; 47.4% in test [10]; 68.6% in test [11]; 9.69% (active) in [12]. The growth in [13] was 50.2%; in test [14], 48.1%; in test [15], 49.5%; in test [16], 60.6%; in test [17] it was 22.6%; in test [18] it was 37.8%. The growth in [19] was 58.9%; in [20] it was 25.4%.

For the compound `CCCCCCCCNC(=O)c1ccc(Cn2c(CCCC)nc3c(N)nc4ccccc4c32)cc1`, the growth in test [1] is 38.8%; in test [2], 87.7%; in [3], 85.3%; in test [4], 75.5%; in test [5], 3.61% (active); in test [6], 26.2%. Further, the growth in test [7] was -50.4% (active); in [8], 57.7%; in test [9], -78.3% (active); in test [10], -8.18% (active); in test [11], 27.7%; in test [12], -59.9% (active). In addition, the growth in test [13] is -82.9% (active); in test [14] it was -71.6% (active); in [15], 23.3%; in test [16], 53.7%; in [17] it was -80.8% (active); in [18], -87.1% (active). Further, the growth is -70.3% (active) in test [19] and -80.4% (active) in [20].

For `CCc1ccc(NC(=O)N[C@@H](Cc2cccc(C)c2)C(=O)N[C@@H]2C(=O)N3CCC[C@H]3C(=O)N3CCCC[C@H]3C(=O)N[C@@H](CO)C(=O)N3C[C@H](C)C[C@H]3C(=O)O[C@H]2C)c(F)c1`, the growth in [1] is 34.4%; in test [2], -4.68% (active); in [3] it was 49.9%; in test [4], 30.5%; in test [5], 12.5%; in test [6] it was -0.374% (active). The growth is 21% in test [7]; 27.9% in test [8]; 40.8% in test [9]; -36% (active) in test [10]; 25.3% in [11]; 27% in test [12]. Besides, the growth in [13] is 37.3%; in test [14], 33.9%; in [15], -9.15% (active); in test [16] it was 30.1%; in test [17] it was 12.8%; in [18], 37.5%. The growth was 15% in test [19] and 23.7% in test [20].

`O=c1[nH]c(CNc2ccc(NCc3c(-c4ccccc4)no[n+]3[O-])cc2)nc2c1cnn2-c1ccccc1`: the growth in test [1] is 63.4%; in test [2], 77.1%; in test [3] it was 80.2%; in [4], 105%; in [5] it was 64.2%; in test [6] it was 85.4%. Further, the growth in test [7] was 60.8%; in [8], 63.8%; in test [9], 86%; in test [10] it was 101%; in test [11], 74.6%; in test [12], 49.8%. Moreover, the growth in test [13] is 80%; in test [14], 72.5%; in test [15], 98.4%; in test [16], 73.5%; in [17] it was 71.8%; in test [18], 92.6%. For the same compound, the growth in test [19] was 60.6%; in test [20], 70.7%.

For `Nc1c(C(=O)c2ccccc2)sc2nc(-c3cnccn3)cc(-c3cccs3)c12`, the growth in test [1] is 104%; in test [2], 95.8%; in [3] it was 100%; in test [4], 97.6%; in test [5], 103%; in [6], 106%. The growth in test [7] is 96.8%; in test [8], 102%; in test [9] it was 106%; in [10] it was 108%; in test [11], 106%; in test [12], 99.4%. Besides, the growth in test [13] was 104%; in test [14], 92.7%; in [15], 108%; in test [16] it was 97.8%; in [17], 105%; in test [18], 95.2%. Moreover, the growth in [19] is 103%; in test [20] it was 97.4%.

On to `O=C(COc1ccc(C2SCC(=O)N2c2ccccc2)cc1)c1ccccc1` (stereo not given), for which the growth in [1] was 94%; in test [2], 90%; in test [3], 103%; in test [4], 95.6%; in [5], 102%; in test [6], 86.8%. Besides, the growth was 80.6% in [7]; 93.8% in test [8]; 102% in [9]; 111% in test [10]; 102% in test [11]; 88.9% in [12]. Besides, the growth in test [13] was 100%; in [14], 81.6%; in test [15], 91.2%; in test [16], 93.4%; in [17], 96.9%; in test [18], 101%. The growth in test [19] and in test [20] was 102% throughout.
